Laboratory results as given in the supplement of paper PMC11732987, “Enantioselective OTUD7B fragment discovery through chemoproteomics screening and high-throughput optimisation” (Communications Chemistry, 2025).

Experiments:
Assay in all cases: log2 ratio of Biotin-Ahx-Ub-VS probe labelling (fragment/DMSO); higher = less target engagement (more negative = stronger competition), active = hit call of the paper (q ≤ 0.05, log2 ratio ≤ -1)
Details in all cases: compound concentration: 200 uM; treatment time: 3 h
USP42 = biological target: T1, USP42 (UniProt Q9H9J4)
T1 sequence (whole entry): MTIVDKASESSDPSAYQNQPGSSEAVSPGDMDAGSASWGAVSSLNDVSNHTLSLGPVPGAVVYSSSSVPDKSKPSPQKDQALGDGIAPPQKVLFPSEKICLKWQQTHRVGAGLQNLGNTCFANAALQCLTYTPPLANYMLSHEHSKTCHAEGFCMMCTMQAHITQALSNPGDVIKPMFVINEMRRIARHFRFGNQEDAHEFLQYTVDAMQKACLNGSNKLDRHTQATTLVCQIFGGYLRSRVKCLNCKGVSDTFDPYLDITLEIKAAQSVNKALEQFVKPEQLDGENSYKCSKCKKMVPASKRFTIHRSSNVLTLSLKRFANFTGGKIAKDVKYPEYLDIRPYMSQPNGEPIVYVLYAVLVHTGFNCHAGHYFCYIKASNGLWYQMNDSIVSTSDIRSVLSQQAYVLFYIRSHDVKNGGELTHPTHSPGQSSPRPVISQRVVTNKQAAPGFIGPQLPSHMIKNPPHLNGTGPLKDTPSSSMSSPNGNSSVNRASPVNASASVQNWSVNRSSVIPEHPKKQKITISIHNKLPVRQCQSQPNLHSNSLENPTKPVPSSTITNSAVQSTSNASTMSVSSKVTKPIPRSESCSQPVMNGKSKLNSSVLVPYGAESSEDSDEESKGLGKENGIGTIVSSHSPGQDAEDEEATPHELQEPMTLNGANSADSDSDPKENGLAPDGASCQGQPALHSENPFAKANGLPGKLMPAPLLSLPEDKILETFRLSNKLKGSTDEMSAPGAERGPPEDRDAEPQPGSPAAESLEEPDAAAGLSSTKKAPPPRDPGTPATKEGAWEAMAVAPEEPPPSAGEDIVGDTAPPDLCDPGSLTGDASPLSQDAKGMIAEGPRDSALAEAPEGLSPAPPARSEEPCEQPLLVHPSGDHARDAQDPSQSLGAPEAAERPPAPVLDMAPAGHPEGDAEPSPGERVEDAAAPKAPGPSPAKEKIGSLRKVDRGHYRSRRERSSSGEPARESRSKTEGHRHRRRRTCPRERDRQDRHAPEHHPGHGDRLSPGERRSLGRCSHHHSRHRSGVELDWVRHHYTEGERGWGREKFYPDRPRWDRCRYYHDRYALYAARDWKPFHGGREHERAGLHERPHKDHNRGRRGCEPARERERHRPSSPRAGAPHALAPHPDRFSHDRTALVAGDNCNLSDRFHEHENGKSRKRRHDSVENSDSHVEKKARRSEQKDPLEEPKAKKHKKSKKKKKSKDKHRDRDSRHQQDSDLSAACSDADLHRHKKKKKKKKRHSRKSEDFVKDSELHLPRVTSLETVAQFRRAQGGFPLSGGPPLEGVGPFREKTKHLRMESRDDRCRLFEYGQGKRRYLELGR
Outline: (§1)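 Each value is an average log2 ratio of fragment to vehicle, tested by unpaired t-test. The underlying Spectronaut label-free quantities were global-median-normalised, and only proteins with ≥2 unique peptides were included. Triplicate HEK293T lysate samples (495 µg) were exposed to fragment at 200 µM or vehicle for 3 h, then to Biotin-Ahx-Ub-VS at 0.5 µM final for 1 h, before NeutrAvidin enrichment of labelled DUBs, LysC and trypsin digestion, and diaPASEF LC-MS/MS.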

USP46 = USP46 (UniProt P62068)
Sequence of USP46 (P62068 whole entry): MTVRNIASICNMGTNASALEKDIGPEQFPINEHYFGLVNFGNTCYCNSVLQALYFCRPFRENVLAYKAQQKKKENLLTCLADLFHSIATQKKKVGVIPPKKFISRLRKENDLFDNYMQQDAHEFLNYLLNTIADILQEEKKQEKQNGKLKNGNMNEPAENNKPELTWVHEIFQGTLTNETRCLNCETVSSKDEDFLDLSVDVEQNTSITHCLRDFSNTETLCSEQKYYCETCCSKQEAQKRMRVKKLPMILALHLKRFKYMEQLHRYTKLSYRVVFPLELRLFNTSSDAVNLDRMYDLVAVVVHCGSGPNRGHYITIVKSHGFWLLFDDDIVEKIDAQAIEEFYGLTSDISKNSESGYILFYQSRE
Outline: as §1

USP47 = biological target: T2, USP47 (UniProt Q96K76)
T2 sequence (whole entry): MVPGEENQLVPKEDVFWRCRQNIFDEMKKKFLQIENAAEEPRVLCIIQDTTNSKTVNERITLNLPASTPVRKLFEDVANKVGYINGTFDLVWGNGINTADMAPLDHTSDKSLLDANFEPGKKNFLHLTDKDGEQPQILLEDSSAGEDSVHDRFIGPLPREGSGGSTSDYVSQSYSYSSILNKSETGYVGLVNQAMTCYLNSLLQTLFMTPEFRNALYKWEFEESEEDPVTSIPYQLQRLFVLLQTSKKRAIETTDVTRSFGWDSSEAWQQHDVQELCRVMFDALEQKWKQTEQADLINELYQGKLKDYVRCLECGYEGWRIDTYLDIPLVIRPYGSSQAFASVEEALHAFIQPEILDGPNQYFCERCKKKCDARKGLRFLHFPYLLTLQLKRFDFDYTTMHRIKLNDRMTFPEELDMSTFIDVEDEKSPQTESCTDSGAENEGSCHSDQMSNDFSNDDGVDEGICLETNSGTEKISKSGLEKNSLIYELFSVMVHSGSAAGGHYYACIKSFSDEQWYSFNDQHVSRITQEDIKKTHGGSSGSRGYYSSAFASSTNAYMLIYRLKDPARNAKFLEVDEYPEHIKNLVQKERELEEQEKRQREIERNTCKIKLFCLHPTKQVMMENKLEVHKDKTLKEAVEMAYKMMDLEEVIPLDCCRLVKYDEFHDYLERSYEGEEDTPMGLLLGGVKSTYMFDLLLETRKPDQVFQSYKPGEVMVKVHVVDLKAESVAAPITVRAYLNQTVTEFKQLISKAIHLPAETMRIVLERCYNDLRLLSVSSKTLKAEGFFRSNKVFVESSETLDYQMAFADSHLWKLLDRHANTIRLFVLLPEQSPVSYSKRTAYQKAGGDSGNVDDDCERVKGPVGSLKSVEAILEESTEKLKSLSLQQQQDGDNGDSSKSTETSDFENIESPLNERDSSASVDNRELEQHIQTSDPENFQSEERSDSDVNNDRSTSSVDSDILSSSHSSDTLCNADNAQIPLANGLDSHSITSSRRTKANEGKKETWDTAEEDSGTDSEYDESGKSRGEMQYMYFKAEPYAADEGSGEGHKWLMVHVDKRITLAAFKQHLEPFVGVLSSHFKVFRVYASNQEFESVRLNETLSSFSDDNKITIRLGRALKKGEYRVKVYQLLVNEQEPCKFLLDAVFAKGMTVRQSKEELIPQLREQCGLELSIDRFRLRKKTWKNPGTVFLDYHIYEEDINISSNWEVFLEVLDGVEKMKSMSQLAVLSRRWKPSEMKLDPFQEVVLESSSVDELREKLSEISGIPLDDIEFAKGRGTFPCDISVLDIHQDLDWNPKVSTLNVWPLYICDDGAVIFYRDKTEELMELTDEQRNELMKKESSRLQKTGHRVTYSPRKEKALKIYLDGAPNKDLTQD
Outline: as §1

USP48 = biological target: T3, USP48 (UniProt Q86UV5)
T3 sequence (whole entry): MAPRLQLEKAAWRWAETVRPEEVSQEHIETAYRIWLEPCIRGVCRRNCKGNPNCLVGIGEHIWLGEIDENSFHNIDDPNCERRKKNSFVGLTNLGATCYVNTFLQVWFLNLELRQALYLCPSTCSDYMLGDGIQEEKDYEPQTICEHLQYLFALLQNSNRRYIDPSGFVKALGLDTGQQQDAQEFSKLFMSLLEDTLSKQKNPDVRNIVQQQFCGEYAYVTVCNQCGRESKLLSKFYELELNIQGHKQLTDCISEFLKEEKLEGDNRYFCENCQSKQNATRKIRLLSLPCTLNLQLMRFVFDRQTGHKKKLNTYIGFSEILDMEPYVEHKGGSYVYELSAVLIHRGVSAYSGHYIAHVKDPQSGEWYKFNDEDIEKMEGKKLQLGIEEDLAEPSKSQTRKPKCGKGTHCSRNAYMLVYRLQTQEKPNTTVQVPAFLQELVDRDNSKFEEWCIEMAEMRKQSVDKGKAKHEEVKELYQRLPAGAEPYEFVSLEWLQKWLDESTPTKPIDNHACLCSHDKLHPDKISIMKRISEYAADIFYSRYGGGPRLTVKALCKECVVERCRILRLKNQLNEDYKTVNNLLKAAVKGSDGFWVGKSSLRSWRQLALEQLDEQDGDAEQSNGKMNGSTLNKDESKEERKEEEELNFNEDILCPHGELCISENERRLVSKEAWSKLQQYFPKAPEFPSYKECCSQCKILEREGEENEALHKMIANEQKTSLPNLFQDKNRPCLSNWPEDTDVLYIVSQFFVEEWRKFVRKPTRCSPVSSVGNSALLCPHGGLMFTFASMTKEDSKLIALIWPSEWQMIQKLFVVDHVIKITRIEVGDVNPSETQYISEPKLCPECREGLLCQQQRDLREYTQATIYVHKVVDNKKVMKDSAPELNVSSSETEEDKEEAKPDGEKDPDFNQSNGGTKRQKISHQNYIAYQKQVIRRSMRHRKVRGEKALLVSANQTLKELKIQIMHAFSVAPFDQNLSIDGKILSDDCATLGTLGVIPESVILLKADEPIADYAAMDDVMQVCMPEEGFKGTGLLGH
Outline: as §1

USP5 = biological target: T4, USP5 (UniProt P45974)
T4 sequence (whole entry): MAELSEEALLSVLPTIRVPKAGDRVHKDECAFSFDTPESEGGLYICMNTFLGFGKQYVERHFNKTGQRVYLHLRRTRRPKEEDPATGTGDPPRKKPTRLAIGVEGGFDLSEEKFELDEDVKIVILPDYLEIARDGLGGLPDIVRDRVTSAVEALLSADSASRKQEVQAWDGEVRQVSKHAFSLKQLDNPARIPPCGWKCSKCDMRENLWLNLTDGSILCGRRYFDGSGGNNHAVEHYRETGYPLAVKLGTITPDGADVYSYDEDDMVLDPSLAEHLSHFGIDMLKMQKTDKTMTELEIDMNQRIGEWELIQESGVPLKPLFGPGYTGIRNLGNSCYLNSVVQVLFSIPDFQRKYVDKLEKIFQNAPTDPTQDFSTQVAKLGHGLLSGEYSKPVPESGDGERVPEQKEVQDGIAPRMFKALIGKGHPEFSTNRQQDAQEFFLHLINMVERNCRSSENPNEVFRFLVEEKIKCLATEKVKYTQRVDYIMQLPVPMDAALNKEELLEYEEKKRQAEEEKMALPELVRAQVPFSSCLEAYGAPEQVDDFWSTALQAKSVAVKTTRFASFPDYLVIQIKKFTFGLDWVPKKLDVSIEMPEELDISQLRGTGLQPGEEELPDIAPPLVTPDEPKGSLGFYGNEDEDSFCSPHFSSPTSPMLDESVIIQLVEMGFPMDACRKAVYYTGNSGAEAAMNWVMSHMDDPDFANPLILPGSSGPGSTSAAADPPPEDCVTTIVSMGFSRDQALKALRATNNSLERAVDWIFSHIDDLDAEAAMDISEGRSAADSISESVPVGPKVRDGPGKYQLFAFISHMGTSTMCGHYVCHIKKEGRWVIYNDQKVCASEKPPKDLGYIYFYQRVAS
Outline: as §1

USP54 = USP54 (UniProt Q70EL1)
Sequence of USP54 (Q70EL1 whole entry): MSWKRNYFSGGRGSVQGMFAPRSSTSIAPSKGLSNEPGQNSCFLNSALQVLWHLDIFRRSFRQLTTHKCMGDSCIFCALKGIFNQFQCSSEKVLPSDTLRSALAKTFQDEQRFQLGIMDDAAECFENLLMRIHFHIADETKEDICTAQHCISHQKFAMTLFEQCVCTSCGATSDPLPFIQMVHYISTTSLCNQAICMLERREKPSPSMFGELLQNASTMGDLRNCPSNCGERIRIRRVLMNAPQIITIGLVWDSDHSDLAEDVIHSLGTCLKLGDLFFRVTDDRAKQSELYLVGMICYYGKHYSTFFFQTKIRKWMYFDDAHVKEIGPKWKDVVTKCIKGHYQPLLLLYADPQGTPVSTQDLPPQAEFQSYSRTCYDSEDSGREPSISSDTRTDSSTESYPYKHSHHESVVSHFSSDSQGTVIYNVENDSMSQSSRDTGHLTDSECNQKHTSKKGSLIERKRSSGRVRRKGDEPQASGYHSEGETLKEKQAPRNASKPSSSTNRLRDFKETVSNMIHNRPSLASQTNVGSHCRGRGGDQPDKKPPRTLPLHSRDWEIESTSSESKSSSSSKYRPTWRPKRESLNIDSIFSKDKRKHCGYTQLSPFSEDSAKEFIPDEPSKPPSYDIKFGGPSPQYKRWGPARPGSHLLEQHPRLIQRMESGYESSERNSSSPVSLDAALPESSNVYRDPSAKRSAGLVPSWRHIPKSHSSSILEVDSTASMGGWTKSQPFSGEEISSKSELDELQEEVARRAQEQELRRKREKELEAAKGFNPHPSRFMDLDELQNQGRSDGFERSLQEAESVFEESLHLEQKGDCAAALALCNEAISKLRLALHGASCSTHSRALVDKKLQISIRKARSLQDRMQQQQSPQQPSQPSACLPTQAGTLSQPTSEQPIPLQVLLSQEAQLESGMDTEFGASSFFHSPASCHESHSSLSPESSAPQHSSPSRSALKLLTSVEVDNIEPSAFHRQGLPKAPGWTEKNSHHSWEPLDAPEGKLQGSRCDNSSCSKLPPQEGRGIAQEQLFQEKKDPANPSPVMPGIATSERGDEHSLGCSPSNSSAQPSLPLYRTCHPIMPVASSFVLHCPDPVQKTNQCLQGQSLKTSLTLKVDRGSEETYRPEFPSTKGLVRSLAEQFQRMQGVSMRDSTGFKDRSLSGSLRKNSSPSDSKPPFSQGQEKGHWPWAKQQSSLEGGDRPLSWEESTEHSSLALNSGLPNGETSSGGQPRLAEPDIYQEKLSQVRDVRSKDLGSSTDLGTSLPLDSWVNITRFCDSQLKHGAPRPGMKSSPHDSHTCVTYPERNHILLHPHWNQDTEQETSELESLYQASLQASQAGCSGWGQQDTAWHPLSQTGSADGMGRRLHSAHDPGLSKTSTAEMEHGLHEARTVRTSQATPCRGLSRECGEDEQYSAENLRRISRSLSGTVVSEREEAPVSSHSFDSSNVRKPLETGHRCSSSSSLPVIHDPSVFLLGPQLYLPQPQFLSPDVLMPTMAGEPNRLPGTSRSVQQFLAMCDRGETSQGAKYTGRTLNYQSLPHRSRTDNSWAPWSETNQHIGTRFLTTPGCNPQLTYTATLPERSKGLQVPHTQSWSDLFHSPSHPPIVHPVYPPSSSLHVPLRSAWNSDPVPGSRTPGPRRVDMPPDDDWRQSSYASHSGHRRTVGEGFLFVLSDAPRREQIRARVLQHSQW
Outline: as §1

USP7 = USP7 (UniProt Q93009)
Outline: as §1

USP8 = biological target: T5, USP8 (UniProt P40818)
T5 sequence (whole entry): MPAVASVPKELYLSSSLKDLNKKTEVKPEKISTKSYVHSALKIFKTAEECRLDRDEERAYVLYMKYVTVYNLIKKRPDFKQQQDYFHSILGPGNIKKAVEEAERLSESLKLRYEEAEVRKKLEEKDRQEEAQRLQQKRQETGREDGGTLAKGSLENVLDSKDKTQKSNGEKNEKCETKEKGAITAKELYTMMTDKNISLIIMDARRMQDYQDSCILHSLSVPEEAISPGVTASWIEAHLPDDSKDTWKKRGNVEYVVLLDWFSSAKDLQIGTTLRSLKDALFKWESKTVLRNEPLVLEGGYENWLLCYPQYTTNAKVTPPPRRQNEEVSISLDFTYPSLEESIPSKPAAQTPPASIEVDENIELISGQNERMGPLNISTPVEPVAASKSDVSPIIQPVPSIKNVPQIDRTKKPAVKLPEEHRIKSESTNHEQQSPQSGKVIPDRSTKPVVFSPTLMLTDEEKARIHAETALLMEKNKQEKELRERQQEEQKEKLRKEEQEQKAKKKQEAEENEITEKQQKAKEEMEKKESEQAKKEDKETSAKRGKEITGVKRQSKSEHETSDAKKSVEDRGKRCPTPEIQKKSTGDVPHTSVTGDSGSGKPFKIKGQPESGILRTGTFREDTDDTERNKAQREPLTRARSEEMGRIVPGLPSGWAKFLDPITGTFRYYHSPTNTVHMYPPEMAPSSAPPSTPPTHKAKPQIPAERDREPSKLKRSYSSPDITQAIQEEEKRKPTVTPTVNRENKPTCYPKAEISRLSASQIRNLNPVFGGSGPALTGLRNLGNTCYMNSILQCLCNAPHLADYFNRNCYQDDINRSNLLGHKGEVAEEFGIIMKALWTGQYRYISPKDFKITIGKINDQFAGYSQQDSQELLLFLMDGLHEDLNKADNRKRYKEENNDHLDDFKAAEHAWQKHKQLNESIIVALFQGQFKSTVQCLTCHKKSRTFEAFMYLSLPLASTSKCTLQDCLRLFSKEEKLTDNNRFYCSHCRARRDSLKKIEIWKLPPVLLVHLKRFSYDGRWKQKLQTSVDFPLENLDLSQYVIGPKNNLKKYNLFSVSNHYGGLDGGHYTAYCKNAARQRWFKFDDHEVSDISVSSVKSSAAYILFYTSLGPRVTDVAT
Outline: as §1

USP9X = USP9X (UniProt Q93008)
Sequence of USP9X (Q93008 whole entry): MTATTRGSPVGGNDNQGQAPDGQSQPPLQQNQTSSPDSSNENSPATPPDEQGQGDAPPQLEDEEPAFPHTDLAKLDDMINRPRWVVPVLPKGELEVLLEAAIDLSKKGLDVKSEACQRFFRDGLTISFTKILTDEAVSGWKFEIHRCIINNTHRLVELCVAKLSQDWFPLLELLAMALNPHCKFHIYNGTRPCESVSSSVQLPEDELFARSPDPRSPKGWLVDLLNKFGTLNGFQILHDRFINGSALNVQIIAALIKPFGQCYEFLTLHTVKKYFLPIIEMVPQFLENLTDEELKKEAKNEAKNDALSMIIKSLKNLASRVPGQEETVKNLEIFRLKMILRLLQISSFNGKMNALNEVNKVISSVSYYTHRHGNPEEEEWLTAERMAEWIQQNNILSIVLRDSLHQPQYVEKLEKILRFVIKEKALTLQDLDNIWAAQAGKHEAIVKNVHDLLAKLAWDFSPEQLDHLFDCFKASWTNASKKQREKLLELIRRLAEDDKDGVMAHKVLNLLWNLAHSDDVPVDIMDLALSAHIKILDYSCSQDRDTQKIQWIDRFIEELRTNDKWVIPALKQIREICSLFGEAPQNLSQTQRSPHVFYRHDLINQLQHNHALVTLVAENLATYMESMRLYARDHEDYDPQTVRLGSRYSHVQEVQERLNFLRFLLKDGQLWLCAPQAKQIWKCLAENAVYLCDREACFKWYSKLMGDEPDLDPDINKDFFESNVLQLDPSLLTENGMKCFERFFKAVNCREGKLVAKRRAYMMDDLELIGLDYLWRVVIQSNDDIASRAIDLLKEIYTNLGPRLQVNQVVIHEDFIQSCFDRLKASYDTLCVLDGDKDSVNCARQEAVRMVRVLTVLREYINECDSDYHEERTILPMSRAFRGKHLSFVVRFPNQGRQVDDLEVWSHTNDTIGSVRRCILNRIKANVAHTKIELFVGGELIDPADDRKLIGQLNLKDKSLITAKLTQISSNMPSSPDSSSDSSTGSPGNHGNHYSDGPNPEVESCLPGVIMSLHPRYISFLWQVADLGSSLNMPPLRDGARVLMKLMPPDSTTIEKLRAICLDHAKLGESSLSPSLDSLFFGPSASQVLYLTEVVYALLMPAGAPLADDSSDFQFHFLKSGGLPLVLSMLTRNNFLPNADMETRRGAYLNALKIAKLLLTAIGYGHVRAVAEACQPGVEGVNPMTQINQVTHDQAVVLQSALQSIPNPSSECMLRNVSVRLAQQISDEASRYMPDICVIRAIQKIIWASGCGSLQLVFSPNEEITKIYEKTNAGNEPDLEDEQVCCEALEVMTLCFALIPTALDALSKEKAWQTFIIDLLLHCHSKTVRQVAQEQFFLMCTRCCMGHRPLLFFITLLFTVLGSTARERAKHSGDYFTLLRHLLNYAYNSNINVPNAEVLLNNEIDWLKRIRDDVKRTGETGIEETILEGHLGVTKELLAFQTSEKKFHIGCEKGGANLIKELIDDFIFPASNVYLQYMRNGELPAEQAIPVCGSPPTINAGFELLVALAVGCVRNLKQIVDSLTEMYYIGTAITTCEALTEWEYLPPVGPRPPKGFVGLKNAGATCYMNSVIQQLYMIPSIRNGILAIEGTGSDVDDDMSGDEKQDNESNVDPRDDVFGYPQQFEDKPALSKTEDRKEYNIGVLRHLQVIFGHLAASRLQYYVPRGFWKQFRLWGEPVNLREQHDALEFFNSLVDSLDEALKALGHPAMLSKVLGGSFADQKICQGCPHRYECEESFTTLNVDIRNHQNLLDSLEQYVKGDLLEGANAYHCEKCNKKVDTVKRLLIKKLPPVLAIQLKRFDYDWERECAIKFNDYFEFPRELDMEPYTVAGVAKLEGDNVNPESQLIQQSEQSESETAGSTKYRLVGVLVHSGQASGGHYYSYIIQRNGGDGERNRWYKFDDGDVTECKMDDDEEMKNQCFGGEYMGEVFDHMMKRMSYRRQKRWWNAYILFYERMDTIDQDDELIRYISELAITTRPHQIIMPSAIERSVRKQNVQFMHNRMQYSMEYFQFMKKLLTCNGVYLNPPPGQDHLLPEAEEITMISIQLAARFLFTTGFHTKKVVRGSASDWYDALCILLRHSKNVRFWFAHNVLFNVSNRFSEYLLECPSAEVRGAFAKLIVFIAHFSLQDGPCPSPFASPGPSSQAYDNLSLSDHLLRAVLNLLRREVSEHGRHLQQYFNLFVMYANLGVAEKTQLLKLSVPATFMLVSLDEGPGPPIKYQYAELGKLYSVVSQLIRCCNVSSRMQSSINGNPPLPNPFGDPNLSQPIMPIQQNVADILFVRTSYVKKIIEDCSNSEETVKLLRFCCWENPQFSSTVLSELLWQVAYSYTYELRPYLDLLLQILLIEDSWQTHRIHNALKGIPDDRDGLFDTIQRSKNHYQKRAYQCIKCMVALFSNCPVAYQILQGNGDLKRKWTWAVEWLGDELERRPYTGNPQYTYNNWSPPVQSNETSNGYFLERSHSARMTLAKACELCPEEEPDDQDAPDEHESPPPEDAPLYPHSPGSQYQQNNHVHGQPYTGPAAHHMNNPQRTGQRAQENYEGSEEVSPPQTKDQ
Outline: as §1

UniProt O00487 = biological target: UniProt O00487
Sequence of UniProt O00487 (O00487 whole entry): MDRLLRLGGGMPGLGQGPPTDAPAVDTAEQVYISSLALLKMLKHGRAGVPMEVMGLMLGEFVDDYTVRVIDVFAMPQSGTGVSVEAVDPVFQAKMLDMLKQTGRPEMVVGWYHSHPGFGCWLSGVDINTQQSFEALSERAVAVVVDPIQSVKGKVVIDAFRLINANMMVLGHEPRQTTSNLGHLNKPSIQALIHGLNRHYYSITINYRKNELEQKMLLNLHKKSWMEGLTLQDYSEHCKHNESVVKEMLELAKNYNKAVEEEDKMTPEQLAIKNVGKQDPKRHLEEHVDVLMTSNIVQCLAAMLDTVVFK
Outline: as §1

Measured: log2 ratio of Biotin-Ahx-Ub-VS probe labelling

O=C(CCl)NC(Cn1ccccc1=O)c1ccccc1 (stereo not given)
inactive: USP42 -0.346 | USP46 0.258 | USP47 -0.4 | USP48 0.0761 | USP5 0.132 | USP54 0.317 | USP7 -0.205 | USP8 -0.0535 | USP9X -0.00544 | UniProt O00487 0.0216
